# Data taken from PubChem BioAssay AID504832 (National Center for Advancing Translational Sciences (NCATS), 2011).
# In all, about 310,000 compounds went through this assay and about 18,000 (5.8%) were called active. A call without a number means that no potency is given here. Roughly 22% stayed inconclusive and do not appear here. The call rests on the fitted dose curve; in most records, active means well fitted inhibition curve with a large enough effect; inconclusive means small, poorly fitted or top-dose-only effect, or another doubt; inactive means no such curve, though single readings can be large or run the other way. For the sample, actives were picked, then their nearest neighbours and some compounds at random.
# Test: Primary qHTS for delayed death inhibitors of the malarial parasite plastid, 48 hour incubation
# Details: P. falciparum luciferase growth in erythrocytes; series mostly up to 28.7 µM
# How it was run: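 Luminescence readout; reporter = integrated firefly luciferase in P. falciparum. RBC culture at 2% hematocrit, 0.1% parasitemia final, 37 C/5% CO2; decreased signal taken as growth inhibition.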
# Potency means the concentration at half of the fitted maximal effect.
row,SMILES,Potency
1,COc1cccc(N(C(=O)c2ccn[nH]2)C2(C(=O)Nc3c(C)cccc3C)CCCCC2)c1,9.28 µM (active)
2,Cc1ccc(C(=O)C(C)OC(=O)Cc2n[nH]c(=O)c3ccccc23)cc1C (centres undefined),inactive
3,O=C(NCCc1ccc(C(F)(F)F)cc1)c1ccc2c(c1)OCO2,inactive
4,O=C(NC1CCCCC1)C1CCC(CNS(=O)(=O)c2ccccc2)CC1 (centres undefined),inactive
5,Cc1ccc(C(=O)N/C(=C\c2ccc(F)cc2)C(=O)NCCN2CCOCC2)cc1,inactive
6,CSc1ncccc1C(=O)NCc1ccccc1Cl,inactive
7,CCCc1nnc(NC(=O)CCC(=O)NC2CC2)s1,inactive
8,COc1ccccc1OCC(=O)OCc1cc(-c2ccco2)on1,inactive
9,CCC1=NN2C(=N)/C(=C/c3cc(C)n(-c4ccccc4)c3C)C(=O)N=C2S1,inactive
10,O=C(N/N=C/c1ccc(O)c2ccccc12)c1cccnc1,inactive
11,COc1cc(-c2cc(C(=O)OCC(=O)Nc3ccc4c(c3)OCO4)c3ccccc3n2)cc(OC)c1OC,inactive
12,Cc1nn2c(c1-c1ccccc1)N=C(c1ccco1)CC2c1ccccc1 (centres undefined),14.7 µM (active)
13,COc1ccc(Nc2ncc(C(=O)N3CCN(c4ccccc4OC)CC3)c3ccccc23)cc1,11.7 µM (active)
14,COc1cccc(-n2cc(C(=O)O)c3ccccc3c2=O)c1,inactive
15,O=C(/C=C/Nc1ccccc1OC(F)(F)F)C(F)(F)F,inactive
16,O=C(NCCN1CCOCC1)/C(=C/c1ccc(F)cc1)NC(=O)c1ccccc1,inactive
17,COc1ccc(N2CCN(C(=O)c3ccc(N4CCCCS4(=O)=O)cc3)CC2)cc1,inactive
18,O=C(O)C1=NN(c2c(F)c(F)cc(F)c2F)C(=O)CC1,inactive
19,CCc1nc(Nc2ccc(NC(C)=O)cc2)c2oc3ccccc3c2n1,inactive
20,COc1ccc(CCNC(=O)CN(C)S(=O)(=O)c2ccc3nc(C)sc3c2)cc1OC,inactive
21,CCCc1nc(SCC(=O)N2CCCC2)c2c(=O)n(C)c(=O)n(C)c2n1,inactive
22,Cc1[nH]c2ccccc2c1C(=O)CN1CCCC(C)C1 (centres undefined),inactive
23,CCn1c(SCC(=O)NCC2CCCO2)nc2ccccc21 (centres undefined),inactive
24,CC(NC(=O)CNC(=O)Cc1cccc2ccccc12)c1ccc(S(N)(=O)=O)cc1 (centres undefined),inactive
25,COc1ccc(NC(=O)c2cc(-c3cc(OC)c(OC)c(OC)c3)nc3ccccc23)c(OC)c1,5.22 µM (active)
26,CC(=O)Nc1ccc(NC(=O)CSc2nnc(C3CC3)n2-c2ccccc2)cc1,inactive

row,SMILES,Potency
1,Cc1ccc(C(=O)CNc2ccc(F)cc2)cc1,inactive
2,Nc1nc(NCC(=O)O)nc(N2CCCCCC2)c1[N+](=O)[O-],inactive
3,CCCS(=O)(=O)Nc1ccc(-c2cn3c(n2)SCC3)cc1,inactive
4,Cc1ccc(NC2CCCN(C(=O)CCc3cn[nH]c3)C2)cc1C (centres undefined),inactive
5,O=C(O)CCn1c(Cc2ccccc2)nc2ccccc21,inactive
6,CC(=O)c1nn(-c2cccc(C(F)(F)F)c2)c(=O)[nH]c1=O,inactive
7,COc1ccc(C(C)NC(=S)NC2CCCCC2)cc1OC (centres undefined),2.08 µM (active)
8,CC(Sc1nncn1C)C(=O)Nc1cc(C(F)(F)F)ccc1N1CCOCC1 (centres undefined),inactive
9,O=C(c1cc(-c2ccco2)nc2ccccc12)N(Cc1nnc(-c2ccc(Cl)cc2)o1)C1CC1,4.15 µM (active)
10,COCCC(=O)N1CCC(Oc2ccc(C(=O)NCc3ccon3)cc2)CC1,inactive
11,Cc1ccc2nc(Nc3ccccc3O)nc(-c3ccccc3)c2c1,13.1 µM (active)
12,Cc1cccc(/C=N/NC(=O)CNc2cccc3ccccc23)n1,inactive
13,Cc1ccc(C(=O)Nc2ccn(C)n2)cc1,inactive
14,O=C(Cc1ccccc1)Nc1cccc(NC(=O)c2ccccc2)c1,inactive
15,O=C(COc1coc(CN2CCN(c3ccccc3)CC2)cc1=O)N1CCc2ccccc21,inactive
16,CCN(CC)S(=O)(=O)c1ccc(Cl)c(C(=O)NCCN2CCOCC2)c1,inactive
17,CC(C)N(Cc1nnc(-c2ccccc2Br)o1)C(=O)c1cc(Cl)nc2ccccc12,9.28 µM (active)
18,c1ccc(Cc2ccc(OCCn3ccnc3)cc2)cc1,9.28 µM (active)
19,Cc1c(Cl)c([N+](=O)[O-])nn1CC(=O)NCCCN1CCOCC1,inactive
20,COCCn1c(C)cc(C(=O)COC(=O)CNC(=O)c2ccco2)c1C,inactive
21,CCN(CC)S(=O)(=O)c1ccc(N2CCOCC2)c(NC(=O)C2CSC3(C)CCC(=O)N23)c1 (centres undefined),inactive
22,O=C(COC(=O)c1cccc(Cl)c1)Nc1ccc2[nH]c(=O)[nH]c2c1,inactive
23,CC(C)C(=O)Nc1oc(-c2ccccc2)cc1C#N,1.85 µM (active)
24,CCOC(=O)N1CCN(C(=O)COC(=O)c2cccc(S(C)(=O)=O)c2)CC1,inactive
25,Cc1ccc(C)c(S(=O)(=O)Nc2cccc(-n3cnnn3)c2)c1,inactive
26,COc1ccc(-c2onc3ccc(C(C)=O)cc23)cc1,inactive

row,SMILES,Potency
1,Cc1ccc(Cc2cnc(NC(=O)/C(C#N)=C/c3ccc(-c4cccc([N+](=O)[O-])c4)o3)s2)cc1,inactive
2,O=C(NCCCN1CCOCC1)c1ccc([N+](=O)[O-])cc1[N+](=O)[O-],inactive
3,O=S(=O)(c1ccccc1)c1nc(Cc2ccccc2)oc1N1CCOCC1,inactive
4,CC(C)(C)c1ccc(C(=O)N2CCC(C(=O)N3CCCCC3)CC2)cc1,inactive
5,Cc1cccc([C@@H]2[C@@H]3C(=O)N(Cc4ccccc4)C(=O)[C@@H]3[C@]3(Cc4ccc(Cl)cc4)C(=O)N(c4cccc(Cl)c4)C(=O)N23)c1,4.15 µM (active)
6,Cc1cccc(COc2ccccc2/C=N/Nc2ccc([N+](=O)[O-])cc2)c1,inactive
7,COc1ccc(C2CC(c3ccccc3)=NN2C(=O)c2ccc(Cl)c([N+](=O)[O-])c2)cc1 (centres undefined),inactive
8,CC1CC(=O)Nc2ccccc2N1S(=O)(=O)c1cccs1 (centres undefined),inactive
9,Cc1nnc(SCC(=O)Nc2cccc(N)c2)n1-c1ccccc1,inactive
10,O=C(CN(C(=O)CCC(=O)Nc1nccs1)c1ccc(F)cc1)NCc1ccc2c(c1)OCO2,inactive
11,COc1ccc(N2CCN(C(=O)CCNC(=O)c3ccc(Br)cc3)CC2)cc1,inactive
12,Cc1ccc2nc3c(cc(C(=O)NCCc4ccccc4)c(=N)n3CC3CCCO3)c(=O)n2c1 (centres undefined),2.08 µM (active)
13,NNC(=O)c1ccc(Cl)cc1Cl,inactive
14,CC1CN(C(=O)COC(=O)c2cccc(NS(=O)(=O)c3ccccc3)c2)CC(C)O1 (centres undefined),inactive
15,CSc1nc(-c2ccccc2)nc(C(Cl)Cl)n1,inactive
16,C=CCOc1ccc(/C=C2/C(=O)ON=C2C)cc1OCC,inactive
17,OC(CNCc1ccc(Cl)c(Cl)c1)c1ccccc1 (centres undefined),5.86 µM (active)
18,COc1ccc(C(=O)C2CCCN(C(=O)c3cc(C)on3)C2)cc1F (centres undefined),inactive
19,CC(C)c1ccc(O)c(CN2CCN(c3ccccc3)CC2)c1,3.29 µM (active)
20,Cn1c(-c2ccc(F)cc2)cc2onc(-c3ccccc3Cl)c2c1=O,inactive
21,COCC(=O)Nc1c(C(=O)N2CCCC2)oc2ccccc12,inactive
22,CC(C)CNS(=O)(=O)c1ccc(CCC(=O)NCc2ccc(Cl)cc2)cc1,inactive
23,N#Cc1cccc(CSc2ncnc(N)n2)c1,inactive
24,COc1ccc(N2CCN(S(=O)(=O)c3ccc4c(c3)NC(=O)C(C)C(=O)N4)CC2)cc1 (centres undefined),inactive
25,COc1ccccc1CN(C)C(=O)c1cc2ccccc2o1,inactive
26,CC(C(=O)NC1CCCC1)N1CCN(S(=O)(=O)c2ccccc2Cl)CC1 (centres undefined),inactive

row,SMILES,Potency
1,NS(=O)(=O)c1cccc(NC(=O)CC23CC4CC(CC(Br)(C4)C2)C3)c1,inactive
2,COc1cccc(C(=O)Nc2nnc(S(=O)(=O)N3CCOCC3)s2)c1,inactive
3,O=C(NC1CCN(Cc2ccccc2)CC1)c1ccccc1F,inactive
4,CC(C)C(=O)N1CCN(c2nc(-c3ccccc3)c3c(c2C#N)CC(C)(C)OC3)CC1,13.1 µM (active)
5,Cc1cn([C@H]2CC(F)[C@@H](CO)O2)c(=O)[nH]c1=O (some centres undefined),inactive
6,Cc1ccc(-n2c(SCC(=O)N/N=C/C=C/c3ccccc3[N+](=O)[O-])nc3ccccc3c2=O)cc1,13.1 µM (active)
7,CCOC(=O)c1nnn2c1nc(N1CCN(c3ccccc3)CC1)c1ccccc12,5.22 µM (active)
8,COCCNC(=O)c1ccc(N2CCC3(CC2)OCCO3)c([N+](=O)[O-])c1,inactive
9,O=[N+]([O-])c1ccc(Oc2ccc(F)cc2Br)c2ccncc12,14.7 µM (active)
10,CC(=O)C1=C(C)NC2=C(C(=O)CC(C)(C)C2)C1C (centres undefined),inactive
11,CCc1nnc(NS(=O)(=O)c2ccc(N=Cc3c(C)[nH]n(-c4ccc(C)cc4)c3=O)cc2)s1,inactive
12,O=C(CCC1CCCCC1)Nc1cc(C(F)(F)F)ccc1N1CCOCC1,11.7 µM (active)
13,O=C(Nc1cccc(S(=O)(=O)N2CCCCC2)c1)c1ccc2c(c1)OCO2,inactive
14,O=C(NNS(=O)(=O)c1ccc(F)cc1)c1ccc([N+](=O)[O-])cc1Cl,inactive
15,CNC(=O)COC(=O)c1cc(-c2ccc(OC)cc2)nc2ccccc12,inactive
16,CCCc1ccc(C(=O)COC(=O)CN2C(=O)NC3(CCCCC3C)C2=O)cc1 (centres undefined),inactive
17,COC(=O)c1ccc(NC(=O)CSc2nncn2-c2cccnc2)cc1,inactive
18,COC(=O)C(C)Oc1ccc2c(c1)O/C(=C\c1cccc(Br)c1)C2=O (centres undefined),13.1 µM (active)
19,CCCCc1ccc(NC(=O)CN2C(=O)NC(Cc3ccccc3)C2=O)cc1 (centres undefined),inactive
20,O=[N+]([O-])c1ccc(N(CCO)Cc2ccccc2)c([N+](=O)[O-])c1,4.65 µM (active)
21,O=C(NCC1CCCO1)c1cc(-c2ccccc2)nc2ccccc12 (centres undefined),inactive
22,O=C(NCc1cc(F)cc(C(F)(F)F)c1)C1CCC(=O)N(C2CCCC2)C1 (centres undefined),inactive
23,C=C1CCC(N(O)c2cc(C)on2)C(=C)CCC2C1CC2(C)C (centres undefined),4.65 µM (active)
24,CCN(CC(=O)NCCCN1CCOCC1)S(=O)(=O)c1cc(Cl)ccc1Cl,inactive
25,CC1(C)NC(=O)N(CC(=O)N2CCN(S(=O)(=O)c3ccccc3F)CC2)C1=O,inactive
26,CN(CC(=O)Nc1ccc(F)c(F)c1F)C(=O)C1CC(=O)N(C2CCCC2)C1 (centres undefined),inactive
